Laboratory results published in PubChem BioAssay AID1159580 (chemical genetic matrix, 2015).
Out of some 5,500 compounds screened, about 2,000 (36%) were called active. Not shown: some 18% with an inconclusive outcome. Cut-off read from the data, not from the text of the source: active = normalized growth mostly below about 0.91 (no sharp cut-off); inconclusive = no clear call, values can overlap the other calls; inactive = mostly above about 0.92. The list shows a part of the results.

Experiment: chemical genetic growth profiling, strain panel (AID 1159580);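 note: tested at 20 µM; growth read once vehicle control cultures reached saturation at 30 °C; 1 = growth at the plate median or of vehicle wells; lower values mean less growth of the strain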
Settings: growth OD

Measured: normalized growth

Clc1ccc(CSC(Cn2ccnc2)c2ccc(Cl)cc2Cl)cc1 (stereo not given)
active: S. cerevisiae deletion strains, locus YJR075W, strain HOC1, hits give low values 0.0603 | S. cerevisiae deletion strains, locus YKL009W, strain mrt4, hits give low values 0.0877 | S. cerevisiae deletion strains, locus YKL068W, hits give low values 0.0746 | S. cerevisiae deletion strains, locus YKL085W, strain MDH1 (second series), hits give low values 0.0615 | S. cerevisiae deletion strains, locus YKL085W, strain MDH1, hits give low values 0.0615 | S. cerevisiae deletion strains, locus YKL160W, strain elf1, hits give low values 0.065 | S. cerevisiae deletion strains, locus YKL190W, strain CNB1, hits give low values 0.0451 | S. cerevisiae deletion strains, locus YKR001C, strain vps1, hits give low values 0.0681 | S. cerevisiae deletion strains, locus YKR026C, strain gcn3, hits give low values 0.0654 | S. cerevisiae deletion strains, locus YKR091W, strain srl3, hits give low values 0.0606 | S. cerevisiae deletion strains, locus YLL001W, strain dnm1, hits give low values 0.0654 | S. cerevisiae deletion strains, locus YLL026W, hits give low values 0.0574 | S. cerevisiae deletion strains, locus YLL041C, strain sdh2, hits give low values 0.0577 | S. cerevisiae deletion strains, locus YLR027C, strain aat2, hits give low values 0.0604 | S. cerevisiae deletion strains, locus YLR039C, strain RIC1, hits give low values 0.079 | S. cerevisiae deletion strains, locus YLR058C, strain SHM2, hits give low values 0.0452 | S. cerevisiae deletion strains, locus YLR102C, strain apc9, hits give low values 0.0588 | S. cerevisiae deletion strains, locus YLR113W, strain HOG1, hits give low values 0.116 | S. cerevisiae deletion strains, locus YLR221C, strain rsa3, hits give low values 0.0604 | S. cerevisiae deletion strains, locus YLR258W, strain gsy2, hits give low values 0.0614 | S. cerevisiae deletion strains, locus YLR262C, strain YPT6 (second series), hits give low values 0.0789 | S. cerevisiae deletion strains, locus YLR262C, strain YPT6, hits give low values 0.103 | S. cerevisiae deletion strains, locus YLR268W, strain sec22, hits give low values 0.0568 | S. cerevisiae deletion strains, locus YLR320W, strain mms22, hits give low values 0.0761 | S. cerevisiae deletion strains, locus YLR330W, strain CHS5, hits give low values 0.0514 | S. cerevisiae deletion strains, locus YLR342W, strain FKS1 (second series), hits give low values 0.0606 | S. cerevisiae deletion strains, locus YLR342W, strain FKS1, hits give low values 0.0676 | S. cerevisiae deletion strains, locus YLR357W, strain rsc2, hits give low values 0.12 | S. cerevisiae deletion strains, locus YLR370C, strain arc18, hits give low values 0.0635 | S. cerevisiae deletion strains, locus YLR371W, strain rom2, hits give low values 0.0606 | S. cerevisiae deletion strains, locus YLR384C, strain iki3, hits give low values 0.0593 | S. cerevisiae deletion strains, locus YLR418C, strain cdc73, hits give low values 0.0853 | S. cerevisiae deletion strains, locus YML016C, strain PPZ1, hits give low values 0.0444 | S. cerevisiae deletion strains, locus YML032C, strain rad52, hits give low values 0.0643 | S. cerevisiae deletion strains, locus YML120C, strain ndi1, hits give low values 0.0571 | S. cerevisiae deletion strains, locus YML124C, strain tub3, hits give low values 0.0572 | S. cerevisiae deletion strains, locus YMR058W, strain fet3, hits give low values 0.0638 | S. cerevisiae deletion strains, locus YMR078C, strain ctf18, hits give low values 0.0695 | S. cerevisiae deletion strains, locus YMR125W, strain sto1, hits give low values 0.0785 | S. cerevisiae deletion strains, locus YMR129W, hits give low values 0.0574 | S. cerevisiae deletion strains, locus YMR205C, strain PFK2, hits give low values 0.0897 | S. cerevisiae deletion strains, locus YMR223W, strain ubp8, hits give low values 0.0591 | S. cerevisiae deletion strains, locus YMR231W, strain pep5, hits give low values 0.146 | S. cerevisiae deletion strains, locus YMR263W, strain SAP30, hits give low values 0.0544 | S. cerevisiae deletion strains, locus YMR307W, strain GAS1, hits give low values 0.12 | S. cerevisiae deletion strains, locus YNL067W, strain RPL9B, hits give low values 0.0471 | S. cerevisiae deletion strains, locus YNL071W, strain lat1, hits give low values 0.0619 | S. cerevisiae deletion strains, locus YNL128W, strain TEP1, hits give low values 0.0608 | S. cerevisiae deletion strains, locus YNL183C, strain NPR1, hits give low values 0.000263 | S. cerevisiae deletion strains, locus YNL209W, strain ssb2, hits give low values 0.0676 | S. cerevisiae deletion strains, locus YNL233W, strain BNI4, hits give low values 0.0515 | S. cerevisiae deletion strains, locus YNL248C, strain rpa49, hits give low values 0.0789 | S. cerevisiae deletion strains, locus YNL250W, strain rad50, hits give low values 0.0722 | S. cerevisiae deletion strains, locus YNL271C, strain bni1, hits give low values 0.0682 | S. cerevisiae deletion strains, locus YNL298W, strain CLA4, hits give low values 0.0628 | S. cerevisiae deletion strains, locus YNL307C, strain MCK1, hits give low values 0.0686 | S. cerevisiae deletion strains, locus YNL322C, strain KRE1 (second series), hits give low values 0.0666 | S. cerevisiae deletion strains, locus YNL322C, strain KRE1, hits give low values 0.045 | S. cerevisiae deletion strains, locus YNR049C, strain mso1, hits give low values 0.0586 | S. cerevisiae deletion strains, locus YNR052C, strain pop2, hits give low values 0.0598 | S. cerevisiae deletion strains, locus YOL006C, strain TOP1, hits give low values 0.0991 | S. cerevisiae deletion strains, locus YOL012C, strain htz1 0.137 | S. cerevisiae deletion strains, locus YOL147C, strain pex11, hits give low values 0.0557 | S. cerevisiae deletion strains, locus YOR001W, strain rrp6, hits give low values 0.0726 | S. cerevisiae deletion strains, locus YOR061W, strain CKA2, hits give low values 0.0436 | S. cerevisiae deletion strains, locus YOR069W, strain VPS5, hits give low values 0.0456 | S. cerevisiae deletion strains, locus YOR070C, strain gyp1, hits give low values 0.0632 | S. cerevisiae deletion strains, locus YOR080W, strain dia2, hits give low values 0.0638 | S. cerevisiae deletion strains, locus YOR083W, strain WHI5, hits give low values 0.0689 | S. cerevisiae deletion strains, locus YOR106W, strain vam3, hits give low values 0.0699 | S. cerevisiae deletion strains, locus YOR136W, strain idh2, hits give low values 0.0693 | S. cerevisiae deletion strains, locus YOR144C, strain elg1, hits give low values 0.0562 | S. cerevisiae deletion strains, locus YOR184W, strain ser1, hits give low values 0.0618 | S. cerevisiae deletion strains, locus YOR231W, strain MKK1, hits give low values 0.102 | S. cerevisiae deletion strains, locus YOR265W, strain rbl2, hits give low values 0.0591 | S. cerevisiae deletion strains, locus YOR270C, strain vph1, hits give low values 0.111 | S. cerevisiae deletion strains, locus YOR290C, strain snf2, hits give low values 0.0745 | S. cerevisiae deletion strains, locus YOR316C, strain cot1, hits give low values 0.0584 | S. cerevisiae deletion strains, locus YPL051W, strain arl3, hits give low values 0.0666 | S. cerevisiae deletion strains, locus YPL078C, strain atp4, hits give low values 0.0762 | S. cerevisiae deletion strains, locus YPL106C, strain sse1, hits give low values 0.0973 | S. cerevisiae deletion strains, locus YPL240C, strain hsp82, hits give low values 0.0582 | S. cerevisiae deletion strains, locus YPL241C, strain CIN2, hits give low values 0.0455 | S. cerevisiae deletion strains, locus YPL256C, strain CLN2, hits give low values 0.113 | S. cerevisiae deletion strains, locus YPR119W, strain clb2, hits give low values 0.061 | S. cerevisiae deletion strains, locus YPR141C, strain kar3, hits give low values 0.0736 | S. cerevisiae deletion strains, locus YPR163C, strain tif3, hits give low values 0.067 | S. cerevisiae deletion strains, locus YPR167C, strain met16, hits give low values 0.0596 | S. cerevisiae deletion strains, strain wtn01, hits give low values 0.0571 | S. cerevisiae strains, strain wild type, hits give low values 0.0459
